Each structure is given as a SMILES string. Out of some 16,000 compounds screened, about 5,800 (36%) were called active. Roughly 23% stayed inconclusive and do not appear here. The list shows a part of the results. A number with no mark means an inactive call. Calls come from the whole dose curve; as a rule, active = well fitted curve in the direction sought with a large enough effect; inconclusive = small, poorly fitted or top-dose-only effect, or effect the other way; inactive = no such curve, though single readings can be large or run the other way.
% is set by controls: 0 for no effect and ±100 for the full control effect.

The target of the assay is Cytochrome P450 2C19 (Homo sapiens) (UniProt P33261). Nature of the assay: Cytochrome panel assay with activity outcomes. To be noted: recombinant CYP, pro-luciferin dealkylation, luminescence, p450-cyp2c19; series mostly up to 57.1 µM; activity, negative = inhibition: at the top concentration.
Sequence of Cytochrome P450 2C19 (Homo sapiens) (P33261 whole entry, looked up): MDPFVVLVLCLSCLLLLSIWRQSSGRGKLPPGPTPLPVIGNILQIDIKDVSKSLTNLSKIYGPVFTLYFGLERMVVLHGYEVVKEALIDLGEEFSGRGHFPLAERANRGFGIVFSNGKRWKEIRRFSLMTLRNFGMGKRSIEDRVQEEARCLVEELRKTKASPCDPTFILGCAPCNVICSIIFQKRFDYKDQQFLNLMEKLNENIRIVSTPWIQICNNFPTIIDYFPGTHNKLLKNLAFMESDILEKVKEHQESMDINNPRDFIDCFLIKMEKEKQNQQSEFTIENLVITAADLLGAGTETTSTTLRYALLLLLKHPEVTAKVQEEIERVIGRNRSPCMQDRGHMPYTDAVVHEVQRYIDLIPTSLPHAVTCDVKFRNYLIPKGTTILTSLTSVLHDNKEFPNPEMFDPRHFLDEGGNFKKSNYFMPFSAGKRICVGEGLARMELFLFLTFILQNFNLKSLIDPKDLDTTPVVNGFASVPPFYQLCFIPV
As to `COc1cccc(-c2nc(Nc3ccncc3)c3ccccc3n2)c1`, the AC50 was 3.16 µM (active).
For `COc1cc2c(cc1OC)-c1cc(NCc3ccccn3)nc(=O)n1CC2`, the “activity, negative = inhibition” value is 7.74%.
Turning to `Clc1ccccc1CNCC1CCC(CNCc2ccccc2Cl)CC1` (centres undefined), the half-maximal activity concentration (AC50) was 0.794 µM (active).
Regarding `CNC(=S)N1CCN(c2cccc(OC)c2)CC1`, the AC50 was 7.08 µM (active).
The same measure, in the same setting: the value for `CC1CCCCN1c1nc(-c2ccncc2)nc2ccccc12` (centres undefined) was 0.355 µM (active).
Regarding `CSC1=C(C#N)C(c2ccccc2Cl)C2=C(N1)c1ccccc1C2=O` (centres undefined), the half-maximal activity concentration (AC50) was 0.355 µM (active).
Regarding `O=S(=O)(CC(O)COc1ccccc1Cl)c1ccccc1` (centres undefined), the AC50 is 7.08 µM (active).
Take `O=C(CSc1ccc(Cl)cc1)Nc1cccc(-c2nc3ncccc3o2)c1`: the AC50 was 8.91 µM (active).
In the case of `CCC(C(=O)c1ccccc1)N(C(=O)c1ccccc1Cl)N1C(=O)C2C3C=CC(C3)C2C1=O` (centres undefined), the AC50 was 3.55 µM (active).
Turning to `Cc1ccc(NC2=NC(c3ccccc3)n3c(nc(C)cc3=O)N2)c(C)c1` (centres undefined), the AC50 was 14.1 µM (active).
Consider `N#CCCn1c(=O)c(-c2cccs2)nc2cnc(Nc3ccccc3)nc21`, for which the “activity, negative = inhibition” value is 2.63%.
On the same count and under the same terms, next, `CCOCC(=O)Nc1cc(C(=O)Nc2cccc(C)c2C)ccc1Cl`: -20.5%; `CN(C)CC[C@@H](c1ccccc1)c1ccccn1`: 26.1%.
`CCn1c(CCCc2nc3c([nH]2)c(=O)n(C)c(=O)n3C)nc2c1c(=O)n(C)c(=O)n2C`: the activity, negative = inhibition is 2.28% [at 11.4 µM].
In the case of `N=C(N)SCCN`, the “activity, negative = inhibition” value was -22.8%.
On to `CCOC(=O)Nc1ccc(C(=O)NCC2CCCO2)cc1` (centres undefined), for which the “activity, negative = inhibition” value is 14.5%.
In the case of `O=C(O)[C@@H]1[C@@H]2C[C@@H]3[C@@H](OC(=O)[C@@H]31)[C@H]2Br`, the activity, negative = inhibition was -11.8% [at 11.4 µM].
Turning to `CN(C)c1ccc(-c2nc(N3CCNCC3)c3ccccc3n2)cc1`, the half-maximal activity concentration (AC50) is 15.8 µM (active).
Same read-out and setting: next, `Clc1ncccc1-c1nc2ccccc2n1Cc1ccccc1`: 28.2 µM (active).
As to `O=S(=O)(O)[C@@H](c1ccccc1)[C@@H](O)c1ccccc1`, the “activity, negative = inhibition” value was 3.73% [at 11.4 µM].
For the molecule `O=C(O)c1ccccc1-c1ccccc1C(=O)Nc1ccc2c(c1)Cc1ccccc1-2`, the activity, negative = inhibition is 37.2% [at 11.4 µM].
`COC(=O)[C@@]1(Cc2ccc(F)cc2)[C@H]2c3cc(C(=O)N(C)C)n(Cc4ccc(C)o4)c3C[C@H]2CN1C(=O)c1ccccc1`: the AC50 is 15.8 µM (active).
Same read-out and setting: next, `COc1ccc(COc2ccsc2C(=O)Nc2ccc(Cl)c(Cl)c2)cc1`: 7.94 µM (active).
With `Cc1ccccc1-c1cncnc1NC1CCNCC1`, the “activity, negative = inhibition” value is 2.18%.
With `COCCn1c(=O)c(CCc2ccccc2)nc2cnc(OC)nc21`, the concentration at half-maximal activity (AC50) is 0.794 µM (active).
For the molecule `COc1ccc2[nH]cc(CCNc3ncncc3-c3ccc(C(=O)N(C)C)cc3)c2c1`, the concentration at half-maximal activity (AC50) is 10 µM (active).
Turning to `Clc1ccccc1-c1nc(NCc2cccs2)c2ccccc2n1`, the half-maximal activity concentration (AC50) is 7.94 µM (active).
As for `Cc1ccccc1NS(=O)(=O)c1cc(C(=O)Nc2cccc(N(C)S(C)(=O)=O)c2)ccc1C`, the concentration at half-maximal activity (AC50) was 3.55 µM (active).
Take `CC1(C)OCC([C@H](O)C2=CCCCC2=O)CO1`: the activity, negative = inhibition was 2.21% [at 11.4 µM].
Consider `CCOc1c2ccc(C(=O)NCc3ccco3)cc2nn1CC`, for which the “activity, negative = inhibition” value was -25.6%.
With `Cc1nn(S(=O)(=O)c2cccs2)c(C)c1Sc1ccc([N+](=O)[O-])cc1`, the half-maximal activity concentration (AC50) was 0.562 µM (active).
`Cc1nc2cnc(N3CCN(C)CC3)nc2n(C)c1=O`: the “activity, negative = inhibition” value was 6.26%.
Take `O=C1c2ccccc2C(=O)N1CCSC(=S)N1CCOCC1`: the AC50 is 1.58 µM (active).
Consider `CCc1nnc(NC(=O)CSc2ncnc3c2cnn3-c2ccc(OC)cc2)s1`, for which the AC50 entry is “inactive”.
Take `N#Cc1ccc(CN2CCC3(CC2)CCN(C(=O)c2ccncc2)CC3)cc1`: the “activity, negative = inhibition” value was 33.2%.
Regarding `COC(=O)C/C=C\[C@@H](C)[C@@H](/C=N\OCC[C@H]1C=C[C@H](OC(C)=O)[C@@H](COC(C)=O)O1)NS(=O)(=O)c1ccc(C)cc1`, the activity, negative = inhibition was -2.17% [at 11.4 µM].
Regarding `O=C(O)C[C@H](Cc1ccccc1)C(=O)O`, the activity, negative = inhibition is -9.67% [at 11.4 µM].
On to `CCn1c(O)c(/C=N/N=C2CCCC2)c2ccc(C3=NNC(=O)CC3)cc21`, for which the “activity, negative = inhibition” value was -24.3%.
Regarding `Cc1nnc(NC(=O)c2oc3c(ccc4ccccc43)c2C)s1`, the AC50 was 10 µM (active).
For the molecule `CCCCCCCCCCCCCCC[C@H](O)[C@H](N)CO`, the “activity, negative = inhibition” value was -7.82%.
On the same count and under the same terms, the value for `O=S1(=O)N[C@H]2CC[C@@H]3NS(=O)(=O)N[C@H]4CC[C@H](N1)N4S(=O)(=O)N23` was 11.2% [at 11.4 µM]; that for `CNS(=O)(=O)c1ccccc1C(=N)c1ccccc1` was -10% [at 11.4 µM].
The same measure, in the same setting: the value for `COCCn1c(=O)c(-c2cccs2)nc2cnc(N3CCN(C)CC3)nc21` was 3.09%.
`O=C(NC12CC3CC(CC(C3)C1)C2)c1ccc(COc2ccc(Cl)cc2[N+](=O)[O-])o1`: the concentration at half-maximal activity (AC50) is 3.55 µM (active).
Regarding `N#CC(C#N)=C(N)/C(C#N)=C/c1ccc(O)cc1`, the “activity, negative = inhibition” value is 0.416%.
As for `COc1ccccc1CN1CCC2(CC1)CCN(C(=O)c1c(C)noc1C)CC2`, the “activity, negative = inhibition” value is 41.5%.
On the same count and under the same terms, the value for `NC[C@H]1O[C@H](n2cnc3c(N)ncnc32)C[C@@H]1O` was 7.59% [at 11.4 µM].
For `COc1ccc2c(c1)C(=O)N(c1ccccc1)C(=O)C2`, the half-maximal activity concentration (AC50) is 11.2 µM (active).
Take `O=C1N/C(=C\c2ccc(N3CCOCC3)c(F)c2)C(=O)N1Cc1ccccc1`: the AC50 is 14.1 µM (active).
